This is a sample that favours compounds with a hit; in the whole collection about 21% have one here.
IL1B secr inh = qHTS for Inhibitors of Inflammasome Signaling: IL-1-beta AlphaLISA Primary Screen; hit rate 4.7% among 360,000; activity change, % at 57.5 µM; THP-1 LPS/ATP IL-1B secretion, AlphaLISA, 16 h; stronger effect = lower value; in the data active = activity change below about -50%; inconclusive = mostly about -30% to -49%; note: % is set by controls: 0 for no effect and ±100 for the full control effect
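Secreted IL-1B measured by AlphaLISA bead assay after 16 h compound exposure of THP-1 cells; compounds (final up to 57.5 uM) added 1 h before LPS (250 ng/mL) and ATP (1.25 mM) stimulation; lower signal means less secretion.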
ClpP mod = qHTS Assay for Activators of ClpP | AID 651965, 2013 | purified B. subtilis ClpP, FRET peptide cleavage, 20 min | ATP-dependent Clp protease proteolytic subunit (Bacillus subtilis (strain 168)), P80244 | Potency, µM (doses to about 57.5 µM), without a hit: top-dose activity change, negative = active | hit rate 1.9% among 340,000; active = well fitted falling curve with a large enough effect; inconclusive = small, poorly fitted or top-dose-only effect; inactive = no such curve, though single readings can be large or run the other way; note: potency is the fitted concentration of half-maximal effect; the source files actives as falling curves though it sought activators and does not explain the sign; nearly all actives have a fitted effect of over 65% in size
Target sequence (P80244 whole entry, looked up): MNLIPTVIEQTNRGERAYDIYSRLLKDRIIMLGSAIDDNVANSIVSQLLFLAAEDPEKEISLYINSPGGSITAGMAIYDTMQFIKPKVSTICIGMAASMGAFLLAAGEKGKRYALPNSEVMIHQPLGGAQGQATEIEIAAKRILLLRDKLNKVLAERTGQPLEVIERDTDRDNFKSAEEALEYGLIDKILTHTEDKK
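Purified B. subtilis ClpP, 10 microg/mL final in Tris/HCl pH8 with KCl, BSA, glycerol and Tween-20, cleaved an Abz/nitrotyrosine-quenched decapeptide. Fluorescence (ex 320, em 430) was read at 0 and 20 min at room temperature. Delta was normalized to 5.8 microM ADEP and DMSO/no-enzyme controls.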
TDP1 cell CPT = qHTS for Inhibitors of human tyrosyl-DNA phosphodiesterase 1 (TDP1): qHTS in cells in presence of CPT; hit rate 12% among 420,000; Potency, µM (series often up to 46.2 µM), for the others: at the highest dose activity change, negative = growth inhibition, usual class: inhibitors; AID 686979, 2013; chicken DT40 Tdp1-/-;hTDP1 cells + 20 nM CPT, ATP luminescence, 48 h; note: potency is the fitted concentration of half-maximal effect; % is set by controls: 0 for no effect and ±100 for the full control effect; nearly all actives have a fitted effect of over 55% in size
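Chicken DT40 Tdp1-/- cells stably complemented with human TDP1 were seeded at 400 cells/well in medium containing 20 nM camptothecin, exposed to pin-transferred compounds, and grown at 37 °C for at least 48 hr. Viability was read as ATP luminescence.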
TDP1 cell noCPT = qHTS for Inhibitors of human tyrosyl-DNA phosphodiesterase 1 (TDP1): qHTS in cells in absence of CPT. Potency, µM (highest dose often 46.2 µM), for the others: at the highest dose activity change, negative = growth inhibition, most hits filed as inhibitors. hit rate 15% among 420,000. DT40 Tdp1-/- hTDP1 cells, no CPT, ATP luminescence, 48 h. AID 686978, 2013; note: potency is the fitted concentration of half-maximal effect; % is set by controls: 0 for no effect and ±100 for the full control effect; nearly all actives have a fitted effect of over 55% in size
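Stably hTDP1-transfected Tdp1-null chicken DT40 cells were treated with library compounds minus camptothecin and grown for at least 48 hr at 37 °C, after which cellular ATP was quantified by luminescence.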
DRD3 antagonist = qHTS of D3 Dopamine Receptor Antagonist: qHTS | AID 652054, 2013 | hit rate 2.5% among 360,000 | max response, negative = inhibition, % | D3R cells, DiscoveRx beta-arrestin luminescence, antagonist mode; stronger effect = lower value | D(3) dopamine receptor (Homo sapiens), P35462; in the data active = max response below about -50%; inconclusive = no clear call, values can overlap the other calls; note: % is set by controls: 0 for no effect and ±100 for the full control effect
Target sequence (P35462 whole entry, looked up): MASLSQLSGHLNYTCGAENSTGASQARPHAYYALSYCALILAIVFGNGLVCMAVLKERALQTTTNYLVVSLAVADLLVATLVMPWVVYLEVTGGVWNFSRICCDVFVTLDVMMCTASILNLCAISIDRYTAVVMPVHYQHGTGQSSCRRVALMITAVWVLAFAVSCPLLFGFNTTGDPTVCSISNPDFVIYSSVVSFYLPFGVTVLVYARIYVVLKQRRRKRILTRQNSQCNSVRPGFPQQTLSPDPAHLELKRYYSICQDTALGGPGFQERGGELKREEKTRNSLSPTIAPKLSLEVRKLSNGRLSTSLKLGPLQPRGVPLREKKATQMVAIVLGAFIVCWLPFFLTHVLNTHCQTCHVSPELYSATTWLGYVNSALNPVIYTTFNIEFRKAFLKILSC
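Cells plated overnight at 1500 cells/well, then exposed to library compounds with dopamine controls for 90 minutes at 37 degrees C. DiscoveRx reagent added for 30–60 minutes at room temperature; luminescence read, quantitative HTS format.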
D3 ag = qHTS of D3 Dopamine Receptor Agonist: qHTS. max activation, %. D3R DiscoveRx beta-arrestin cells, luminescence, 90 min. AID 652048, 2013. D(3) dopamine receptor (Homo sapiens), P35462. hit rate 0.58% among 410,000; in the data active = max activation above about 30%; note: 0% is about no effect
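Agonist-mode cell screen: cells plated at 1500/well and incubated overnight at 37 °C, then exposed to library compounds for 90 min at 37 °C. Detection reagent was added for 30–60 min at room temperature, and luminescence was read.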
* = called active by the depositor; ? = inconclusive; nt = no result shown. Unless noted, calls come from the whole dose curve; as a rule, active = well fitted inhibition curve with a large enough effect; inconclusive = small, poorly fitted or top-dose-only effect; inactive = flat fitted curve, though single readings scatter.

SMILES | IL1B secr inh | ClpP mod | TDP1 cell CPT | TDP1 cell noCPT | DRD3 antagonist | D3 ag
Cc1cc([N+](=O)[O-])nn1CC(=O)c1ccccc1 | -4 | 1% | -5% | 0% | -2 | -3
COc1ccc(N(C)S(=O)(=O)c2cccc(C(=O)Nc3nnc(C4CC4)s3)c2)cc1 | 51 | nt | -1% | -18% | 7 | 6
CC(=O)c1ccc(-c2ccc3c4c(ccc3c2)OC(CNC(=O)C(C)N2CCOCC2)C4)s1 (configuration not stated) | nt | nt | ? | 7.3µM* | nt | nt
O=C(CSc1nnc(-c2cc3ccccc3cc2O)n1Cc1ccco1)N1CCc2ccccc2C1 | -71* | -6% | ? | ? | -5 | -2
O=C(O)CCn1c(-c2ccccn2)nc2ccccc21 | 48 | nt | 29% | -1% | 15 | 2
O=C(COc1ccc2ccccc2c1)NC1CC(=O)N(c2ccccc2)C1 (configuration not stated) | nt | -1% | -20% | -23% | nt | 3
NC1(C#Cc2ccc3c(=O)c4ccccc4sc3c2)CCCCC1 | -28 | -17% | 26µM* | ? | 0 | -5
O=C(O)c1ccc(N/N=C/C(Br)=C/c2ccccc2)cc1 | -14 | 0% | 5.8µM* | 7.3µM* | -15 | -8
CC(C)(C)OC(=O)N1CCC(c2c(C(=O)N3CCCCC3)cnn2-c2ccccc2Cl)CC1 | nt | 0% | 18µM* | ? | nt | 7
O=C(CSc1nc2ccsc2c(=O)n1Cc1ccccc1F)NCc1ccccc1 | nt | 4% | -23% | ? | nt | -30
COc1cc(/C=C/C(=O)OC(C)C(=O)Nc2c(C)n(C)n(-c3ccccc3)c2=O)ccc1OCC#N (configuration not stated) | 3 | nt | 5% | -18% | 9 | 0
C=CCC(CC(O)COCCC)C(=O)NNC(=S)Nc1ccccc1 (configuration not stated) | -6 | nt | 4.6µM* | 2.3µM* | -13 | -3
CCn1c(SCC(=O)Nc2cc(C)on2)nc2sc3c(c2c1=O)CCCC3 | 29 | -8% | ? | 6.5µM* | 14 | 8
Cc1nnc(NC(=O)c2nc(SC(C)C)ncc2Cl)s1 | nt | -2% | -19% | -8% | nt | -3
CC(OC(=O)c1cnc(Cl)c(Cl)c1)C(=O)NCc1ccccc1 (configuration not stated) | -87* | -2% | ? | 3% | -10 | 7
Brc1ccc[n+](CCc2ccccc2)c1 | nt | -1% | -7% | -24% | nt | nt
Cn1c2ccccc2c(=O)c2cc(C#CC3(O)CCCCC3)ccc21 | -53* | 4% | 16µM* | ? | 0 | -16
CCc1ccc(OC(=O)c2sc3ncn(Cc4cccc(F)c4)c(=O)c3c2C)cc1 | nt | -3% | -10% | -12% | nt | -11
Cc1cc(C(=O)Nc2cnc3ccccc3c2)ccc1[N+](=O)[O-] | 24 | nt | 6% | -2% | 5 | -1
O=S(=O)(c1ccc(-c2csc(=Nc3ccc(OC(F)(F)Cl)cc3)n2CCCO)cc1)N1CCCC1 | nt | -10% | 2.9µM* | 2.3µM* | nt | -2
O=C(Nc1ccc2ccccc2c1)c1ccccc1O | -69* | nt | 13µM* | 10µM* | -2 | -6
CCc1c(C#N)c(SCCC(=O)Nc2ccc(C)cc2)nc2c1C(=O)CC(C)(C)C2 | -17 | -1% | ? | ? | -17 | 1
CC1CCN(C(=O)COC(=O)C2CCN(S(=O)(=O)c3c(Cl)cccc3Cl)CC2)CC1 | -12 | ? | ? | -4% | -2 | -1
Cc1cccc2c1-c1sc(C(=O)N3CCN(c4ccc(F)cc4)CC3)cc1CO2 | nt | ? | 3% | 3% | nt | 0
CCC1CSC(Nc2ccc(C(=O)/C=C/c3ccc(OC)c(OC)c3)cc2)=N1 (configuration not stated) | -93* | -2% | ? | 13µM* | -5 | -3
SMILES | IL1B secr inh | ClpP mod | TDP1 cell CPT | TDP1 cell noCPT | DRD3 antagonist | D3 ag
CCCCN(C(=O)CCC(=O)Nc1cc(C)on1)C(C(=O)NC1CCCC1)c1ccccc1OCC (configuration not stated) | ? | nt | ? | ? | -10 | -8
O=C(CCc1ccccc1)NCCCNC(=O)CCc1ccccc1 | 3 | 2% | -9% | 14% | 0 | -1
COc1ccccc1OCC(=O)NC1CC(C)(C)NC(C)(C)C1 | 1 | nt | 8% | 1% | 3 | 0
Fc1ccc(-c2cnc3n2CCCCC3)cc1 | -17 | nt | -21% | ? | 15 | 6
CCc1ccc(NC(=O)CSc2nc(=O)n(CCN(C)C)c3c2CCCC3)cc1 | -12 | 0% | ? | ? | 5 | 1
CCc1cccc(CC)c1NC(=O)/C(C#N)=C/c1ccccc1C(F)(F)F | -99* | 1% | ? | 21µM* | 1 | 5
CCn1cc([N+](=O)[O-])c(C(=O)N2N=C(c3cccc4ccccc34)CC2c2ccccc2O)n1 (configuration not stated) | ? | 1% | ? | 13µM* | ? | 1
CC1CCCC(C)N1C(=O)COC(=O)Cc1ccc(F)cc1 (configuration not stated) | -14 | nt | ? | 0% | -25 | -8
CCOC(=O)c1c(C)n(C)c2cc(OCCN(CC)CC)ccc12 | -55* | -3% | 1% | 0% | -7 | -4
Cc1ccc(S(=O)(=O)Nc2ccccc2-c2ccccc2)cc1 | 31 | -1% | 2.6µM* | 2.6µM* | -9 | -2
C[C@@H]1CN([C@H](C)CO)C(=O)CCCn2nncc2CO[C@@H]1CN(C)S(=O)(=O)c1ccccc1 | -15 | 1% | -8% | -18% | -24 | -12
COC(=O)c1c(-c2ccc(OC)cc2)sc2cc3c(cc12)OCO3 | 42 | 4% | -17% | -10% | 98 | 19

From PubChem
